An excerpt weighted towards active compounds, which were near 7.3% of everything screened.
ELG1 genotoxic: inducers of genotoxicity in HEK293T ELG1-luciferase cells; HEK293T ELG1-luciferase reporter, luminescence, 16 h; Potency, µM (top dose mostly 46 µM), inactives show at the highest dose activity change, positive = activation, actives largely listed as activators; hit rate 1.3% among 330,000; AID 504466; note: % of control where 0% means no effect; nearly all actives have a fitted effect of over 60% in size
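Cells (2,000/well) expressing the ELG1-luciferase fusion are dosed by pin tool and kept 16 hr at 37 °C, 5% CO2. Signal comes from ONE-Glo luciferase reagent after 30 min at room temperature.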
Rab9 promoter act: activates the Rab9 promoter. Potency, µM (top dose mostly 9.22 µM), without a hit: at the top dose activation, negative = inhibition, actives largely listed as activators. Huh7 Rab9 promoter-luciferase reporter, luminescence, 24 h. hit rate 2.8% among 320,000. AID 485297; note: % of control where 0% means no effect; nearly all actives have a fitted effect of over 60% in size
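Using Huh7 cells stably transfected with Rab9 promoter–luciferase, compounds were incubated 24 h at 37 °C, 5% CO2; luciferase luminescence was read 10 min after reagent addition.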
KinaseGlo FLuc: blocks Kinase-Glo luciferase, a counter-screen artifact. AID 1379. hit rate 0.28% among 200,000. Kinase-Glo luciferase, ATP luminescence, 8 min. Potency, µM (series often up to 38.3 µM), without a hit: at the top dose activity change, negative = inhibition, most hits filed as inhibitors; note: % is set by controls: 0 for no effect and ±100 for the full control effect; nearly all actives have a fitted effect of over 60% in size
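Kinase-Glo luciferase light output from ATP and luciferin was measured with 10 uM ATP, within the enzyme's linear range. Buffer: 50 mM imidazole pH 7.2, 50 mM KCl, 7 mM MgCl2, 0.01% Tween 20, 0.05% BSA; luminescence read after 8 min at ambient temperature.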
SMN2 splice up: enhancers of SMN2 splice variant expression; Potency, µM (titrated, usually from 46.1 µM), for inactives: at the highest dose activity change, positive = activation, usual class: activators; HEK293 SMN2-luciferase splicing reporter, luminescence, 30-36 h; hit rate 2.8% among 210,000; AID 1458; note: % of control where 0% means no effect; nearly all actives have a fitted effect of over 55% in size
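HEK293 cells carry an SMN2 […]–luciferase reporter in which exon 7 inclusion puts luciferase in frame. Cells were plated 10-12 h before compound addition, then incubated 30-36 h at 37C. ONE-Glo luminescence was read; sodium butyrate at 4.5 mM final served as control.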
NPC1 prom act: NPC1 promoter activation. Huh7 NPC1 promoter luciferase reporter, 24 h. Potency, µM (highest dose often 9.22 µM), inactives show at the top dose activation, hits mostly activators. hit rate 2.4% among 320,000. AID 485313; note: % of control where 0% means no effect; nearly all actives have a fitted effect of over 60% in size
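Stable NPC1-promoter luciferase Huh7 line; cpd (DMSO) 24 h, 37 °C, 5% CO2; Amplite luciferase reagent 10 min RT; luminescence readout. qHTS format.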
FLuc modulator: inhibits or activates purified firefly luciferase, miR-21 counter-screen; purified FLuc, Km substrates, luminescence inhibition; P08659; AID 588342; Potency, µM (top dose mostly 57.5 µM), for inactives: at the highest dose activity change, negative = inhibition, most hits filed as inhibitors; hit rate 6.9% among 360,000;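 note: plate controls were vehicle for no effect and reference inhibitor for full effect; nearly all actives have a fitted effect of over 55% in size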
Target sequence (P08659 whole entry, looked up): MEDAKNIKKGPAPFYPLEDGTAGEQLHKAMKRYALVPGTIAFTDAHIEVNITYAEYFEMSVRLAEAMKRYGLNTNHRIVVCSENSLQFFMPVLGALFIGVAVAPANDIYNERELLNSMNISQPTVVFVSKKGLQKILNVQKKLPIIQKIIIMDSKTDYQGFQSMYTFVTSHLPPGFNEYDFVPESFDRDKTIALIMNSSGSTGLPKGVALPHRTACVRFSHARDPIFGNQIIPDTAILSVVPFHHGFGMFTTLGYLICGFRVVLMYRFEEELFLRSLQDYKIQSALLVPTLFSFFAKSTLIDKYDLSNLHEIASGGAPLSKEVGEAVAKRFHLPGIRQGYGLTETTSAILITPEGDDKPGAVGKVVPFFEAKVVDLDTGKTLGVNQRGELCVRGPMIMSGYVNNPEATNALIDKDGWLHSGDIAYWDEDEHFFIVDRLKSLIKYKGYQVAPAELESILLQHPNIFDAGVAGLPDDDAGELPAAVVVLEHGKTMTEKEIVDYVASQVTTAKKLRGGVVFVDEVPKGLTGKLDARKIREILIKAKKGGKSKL
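Purified P. pyralis luciferase, 10 nM final, with Km-level 10 uM D-luciferin and 10 uM ATP in 50 mM Tris acetate pH 7.5, 10 mM Mg acetate, 0.01% Tween-20, 0.05% BSA; 6-point qHTS titration about 60 µM downward; luminescence read.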
Numbers without * were called inactive; u = inconclusive; x = not tested or not shown; [ ] = remark or other dose. Calls come from the whole dose curve; as a rule, active = well fitted curve in the direction sought with a large enough effect; inconclusive = small, poorly fitted or top-dose-only effect, or another doubt; inactive = no such curve, though single readings can be large; an effect the other way counts as inactive or inconclusive. Potency is the fitted concentration of half-maximal effect.

SMILES	ELG1 genotoxic	Rab9 promoter act	KinaseGlo FLuc	SMN2 splice up	NPC1 prom act	FLuc modulator
Cc1cccc(NC(=O)c2ccc(N3CCCCC3)c([N+](=O)[O-])c2)n1	u	2µM*	-9%	6.3µM*	2.8µM*	4.8µM*
COc1ccc(C2OC3=C(Nc4cc(C)c(C)cc4N3)C2=O)cc1 (stereo unspecified)	u	2.8µM*	x	x	3.5µM*	u
COc1ccc(-c2cc3nc(C)cc(-c4ccc(OC)cc4)n3n2)cc1	3%	-1%	x	x	1%	u
CCCCN1CC(c2nc3ccccc3n2CCCCOc2cccc(C)c2C)CC1=O (stereo unspecified)	x	x	x	x	x	-2%
Clc1ccc(OCc2cc(-c3ccccc3)no2)c(Cl)c1	u	0.63µM*	-7%	0.5µM*	0.5µM*	0.38µM*
CN(C)S(=O)(=O)c1cccc(C(=O)Nc2cc(Cl)ccc2O)c1	-1%	u	-3%	-13%	u	13µM*
CC(C)(C)C(=O)Cn1c(=O)n(CCCCCC(=O)NCc2ccc3c(c2)OCO3)c(=O)c2sccc21	x	x	x	-14%	x	-16%
O=C(Nc1cccc(-c2cn3cccnc3n2)c1)c1ccc(Br)o1	-3%	24%	-2%	-2%	-3%	u
CCOc1cccc(NC(=O)C2CC(=O)N(C)C(=Nc3ccc(F)cc3)S2)c1 (stereo unspecified)	x	x	x	x	x	-8%
COc1cccc(CNc2ccc3c(c2)ncn3C)c1OC	6%	23%	x	8%	4%	u
Cc1ccc(C)c(NC(=O)CSc2c(C)cnc3c2c(=O)n(C)c(=O)n3C)c1	x	x	x	x	x	-2%
COc1ccc2nc3oc(C(=O)N4CCCCC4)cc3cc2c1	15µM*	2.8µM*	1%	14µM*	3.2µM*	6.7µM*
Cc1ccc(Nc2ncnc3c2nc2n3CCCC2)cc1F	x	x	x	x	x	13µM*
O=C(Nc1cccc(C(=O)O)c1)Nc1cccc2ccccc12	8%	3.5µM*	x	x	2µM*	2.1µM*
O=C(Nc1ccc2oc(-c3cccc(F)c3)nc2c1)c1ccccc1F	21µM*	u	0%	-3%	u	-14%
Cc1nc(-c2ccccc2)nc2[nH]c(-c3ccccc3)cc(=O)c12	22%	14%	-1%	5%	-1%	0%
COC(=O)c1oc2ccc(Br)cc2c1-n1cccc1	-5%	-1%	-5%	-5%	-3%	2%
O=C(NN=C1CCCC1)c1sc2ccccc2c1Cl	-4%	4%	2%	-14%	0%	u
Cc1ccc(/C=C/C(=O)NCc2cccs2)cc1	u	6%	0%	11µM*	25%	11µM*
Cc1nnc(C)n1/N=C/c1c(O)ccc2ccccc12	4%	-4%[1.84 µM]	x	x	1%	-2%
C=CCSc1nnc(-c2cc3c(s2)-c2ccccc2CC3)o1	8%	u	0%	u	0%	12µM*
O=C(O)[C@@H]1CS[C@@]2(CCCN(Cc3ccccc3)C2)N1	x	x	-2%[7.66 µM]	2%[9.22 µM]	x	x
Cc1cccc(/C(N)=N/OC(=O)Cc2cccs2)c1	u	u	-4%	10%	u	13µM*
CC(=O)c1ccc(NC(=O)C2CCN(S(=O)(=O)c3ccc4c(c3)CCCN4C(=O)C3CCC3)CC2)cc1	x	x	x	x	x	0%
Cc1nc(-c2ccc(O)c(O)c2)cs1	23%	29%	-5%	2%	-7%	-18%
SMILES	ELG1 genotoxic	Rab9 promoter act	KinaseGlo FLuc	SMN2 splice up	NPC1 prom act	FLuc modulator
COc1ccccc1Cn1c(/C=C/c2ccccc2)nc2ccccc21	16%	u	-22%	u	18%	3µM*
CCN(CC(=O)NC(=O)Nc1ccccc1F)Cc1ccccc1	18µM*	1%	x	x	-8%	2%
O=C(Cn1nnc(-c2cccs2)n1)OC1CCCCC1	0%	2%	-1%	-2%	-2%	13µM*
CC(=O)COc1ccc2c(C)c(-c3ccccc3)c(=O)oc2c1	7%	3.2µM*	-12%	-7%	u	17µM*
N/C(=N\OC(=O)CCC1CCCC1)c1cccnc1	6%	0%	-3%	15%	-1%	13µM*
CCCOc1cccc(/C=N/NC(=O)c2csc(C)c2C)c1	6%	10%	-1%	-25%	22%	4.8µM*
O=C(Nc1ccc(N2CCCCC2)c(Cl)c1)c1cccnc1	u	2.8µM*	-1%	13µM*	2.8µM*	12µM*
Cc1ccc(C)c(NC(=O)Cn2c(=O)n(CCC(C)C)c(=O)c3cccnc32)c1	x	x	x	7%	x	0%
O=C(Nc1ccc(NC(=O)C2CC2)nc1)c1cccc(F)c1	14%	4.5µM*	x	x	u	u
CCN(CC)c1ccc(C(=O)N/N=C/c2ccc(OC)cc2OC)cc1	-1%	11%	0%	-10%	-2%	u
COc1ccc(-n2cc(C(=O)NCCc3ccc(C)cc3)c3ccccc3c2=O)cc1	x	x	x	x	x	-11%
O=C1N/C(=C\c2ccccc2)c2ccccc21	u	-12%	-1%	u	-11%	u
CC(=O)NC(C)c1ccc(C(=O)CSc2nnc(C3CC3)n2C2CC2)cc1 (stereo unspecified)	4%	2%	x	x	0%	x
CC1CCc2c(sc(NC(=O)c3cc4nc(-c5ccc(Cl)cc5)cc(C(F)(F)F)n4n3)c2C#N)C1 (stereo unspecified)	x	x	x	5%	x	2%
Cc1ccc(C2=NNC(=Nc3ccc(F)cc3)SC2)cc1	-1%	18%	0%	-1%	30%	17µM*
COc1cccc(-c2cc(C(=O)N3CCN(C(c4ccccc4)c4ccccc4)CC3)no2)c1	-9%	-4%	1%	-10%	-7%	1%
Cc1ccc(C)c(CN2C(=O)c3ccccc3S(=O)c3ccc(C(=O)N(C)Cc4ccccc4)cc32)c1 (stereo unspecified)	x	x	x	-45%	x	-3%
O=C(Nc1sc2c(c1C(=O)O)CCC2)c1ccccc1Cl	-11%	-1%	x	x	0%	u
COc1ccc(NC(=O)c2c(-c3ccc(C)cc3)nnc3ccccc23)cc1OC	x	x	x	x	x	-9%
O=C(/C=C/c1ccc(Cl)cc1Cl)NC(=S)Nc1ccc(CN2CCOCC2)cc1	-1%	7%	4%	-23%	-1%	-2%
CC(=O)c1ccc(NC(=O)C2(c3ccccc3)CC2(Cl)Cl)cc1 (stereo unspecified)	u	u	x	x	u	27µM*
CCc1ccc(CNc2ncc(-c3cccc(OC)c3)n2C)cc1	x	x	x	-15%	x	-14%
Cc1ccc(OCCNC(=O)c2ccccc2O)cc1	5%	13%	x	x	1%	u
COc1ccc2nc(N3CCCCC3)c(/C=C3\SC(=S)NC3=O)cc2c1	-5%	-1%	x	x	-3%	17µM*
c1ccc(-c2noc(C3CCCCC3)n2)nc1	6.5µM*	2.8µM*	u	11µM*	u	11µM*

Screening results: PubChem, National Center for Advancing Translational Sciences (NCATS)
